The target of experiment [1] is Bile acid receptor (Homo sapiens) (UniProt Q96RI1). Description: ATG_IR1_CIS: Attagene CIS-FACTORIAL HepG2 Assay for human Nuclear Receptor Subfamily 1 Group H Member 4 (NR1H4), IR1 submotif (AID 2282946). Particulars: IR1 reporter transcription, actives raise or lower the signal. The essentials: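 HepG2 cells transiently transfected with multiplexed cis-element reporter units read endogenous transcription factor activity. After 24 h compound exposure, reporter mRNA was quantified by RT-PCR, fluorescent labelling, HpaI digestion and capillary electrophoresis; bidirectional fitting versus DMSO baseline.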
Bile acid receptor (Homo sapiens), sequence (Q96RI1 whole entry, looked up): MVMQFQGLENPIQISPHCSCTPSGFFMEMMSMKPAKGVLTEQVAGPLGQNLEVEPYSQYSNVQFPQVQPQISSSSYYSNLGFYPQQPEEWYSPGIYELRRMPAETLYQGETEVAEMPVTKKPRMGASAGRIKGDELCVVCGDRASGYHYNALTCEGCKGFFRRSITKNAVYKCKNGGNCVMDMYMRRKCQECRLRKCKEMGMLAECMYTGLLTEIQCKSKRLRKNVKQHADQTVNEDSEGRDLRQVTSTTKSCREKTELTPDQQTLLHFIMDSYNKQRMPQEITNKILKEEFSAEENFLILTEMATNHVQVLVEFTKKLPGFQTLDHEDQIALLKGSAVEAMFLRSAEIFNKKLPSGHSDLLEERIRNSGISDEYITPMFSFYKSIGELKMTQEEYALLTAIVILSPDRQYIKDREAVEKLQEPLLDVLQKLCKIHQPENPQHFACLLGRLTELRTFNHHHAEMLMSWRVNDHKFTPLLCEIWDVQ

The nature of experiment [2]: ATG_GRE_CIS: Attagene CIS-FACTORIAL HepG2 Assay for human Glucocorticoid Response Elements (GRE) (AID 2282947). Particulars: HepG2 GRE cis-reporter, Attagene multiplex mRNA; actives raise or lower the signal. The essentials: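 Multiplexed cis-reporter mRNA induction, HepG2, 24 h post-dose. RT-PCR, FAM-labelled, HpaI-digested amplicons by CE. Bidirectional fit vs DMSO.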

Experiment [3] in a line: ATG_ISRE_CIS: Attagene CIS-FACTORIAL HepG2 Assay for human Interferon Regulatory Factor 1 (IRF1) binding to an Interferon-Stimulated Response Element (ISRE) (AID 2282948). Particulars: HepG2 ISRE cis-reporter (Attagene), mRNA transcription readout; actives raise or lower the signal. The procedure, abridged: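 Multiplexed mRNA reporter readout in human liver HepG2 cells: cis-element-driven reporters transfected, compound added for 24 h, transcripts amplified, fluorescently labelled and sized by capillary electrophoresis; curve fitting bidirectional against DMSO.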

Experiment [4] is described as follows: ATG_M_32_CIS: Attagene CIS-FACTORIAL HepG2 Assay for M32 Transcription Factor (Internal Marker) (AID 2282949).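 Also: background control marker of the multiplexed CIS panel rather than a real target.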 Particulars: HepG2 Attagene cis-factorial M32 reporter, mRNA; actives raise or lower the signal. The essentials:
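Transient MRTU transfection of HepG2; 24 h compound treatment; TriZol RNA, oligo(dT) RT, reporter PCR, 6-FAM primer extension, HpaI cut, CE. Gain/loss of signal vs DMSO.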

Experiment [5] can be described thus: ATG_M_06_CIS: Attagene CIS-FACTORIAL HepG2 Assay for M06 Transcription Factor (Internal Marker) (AID 2282950). Particulars: HepG2 Attagene CIS-FACTORIAL M06 internal marker reporter; actives raise or lower the signal. The essentials: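 Terse: HepG2, transient MRTU transfection (FuGene 6), 24 h dosing; total RNA, oligo(dT) RT, PCR, FAM label, HpaI cut, capillary electrophoresis; bidirectional fit vs DMSO baseline; background-control endpoint.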

In experiment [6] the target is Hypoxia-inducible factor 1-alpha (Homo sapiens) (UniProt Q16665). The experiment is described as follows: ATG_HIF1a_CIS: Attagene CIS-FACTORIAL HepG2 Assay for human Hypoxia Inducible Factor 1 (HIF1A) (AID 2282951). Particulars: HepG2 Attagene cis-factorial HIF1a reporter transcription; actives raise or lower the signal. The procedure, abridged:
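Dosed 24 h, transfected HepG2 cells yielded total RNA whose reporter transcripts were RT-PCR-amplified and sized by capillary electrophoresis using fluorescent labelling; DMSO defined baseline, with gain and loss of signal both fitted.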

Experiment [7] concerns the target Hepatocyte nuclear factor 6 (Homo sapiens) (UniProt Q9UBC0). The experiment is described as follows: ATG_HNF6_CIS: Attagene CIS-FACTORIAL HepG2 Assay for human Hepatocyte Nuclear Factor 6 (HNF6) (AID 2282952). Particulars: HepG2 Attagene cis-factorial HNF6 reporter transcription; actives raise or lower the signal. The procedure, abridged: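 Endogenous factor activity read in transiently transfected HepG2 via promoter-regulated reporter transcripts. RNA harvested 24 h post-dosing, reverse-transcribed, PCR-amplified, FAM-labelled, HpaI-digested and resolved by capillary electrophoresis; fitted in both directions against DMSO.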

Experiment [8] has as its target Heat shock factor protein 1 (Homo sapiens) (UniProt Q00613). Description: ATG_HSE_CIS: Attagene CIS-FACTORIAL HepG2 Assay for human Heat Shock Transcription Factor 1 (HSE) (AID 2282953). Particulars: HepG2 HSE cis-reporter, Attagene RNA transcription; actives raise or lower the signal. The essentials: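 Read-out: fluorescence of reporter-specific RT-PCR fragments separated by capillary electrophoresis. HepG2 carrying transfected cis-element reporter units; 24 h dosing; activity fitted in both directions relative to DMSO baseline.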

A short description of experiment [9]: ATG_MRE_CIS: Attagene CIS-FACTORIAL HepG2 Assay for human Metal Responsive Element (MRE) (AID 2282954). Particulars: HepG2 MRE cis-reporter transcription, Attagene multiplex; actives raise or lower the signal. The procedure, abridged: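 Multiplexed cis-reporter assay in human HepG2 liver cells, 24 h incubation with test chemical. Reporter transcripts measured by RT-PCR and capillary electrophoresis; values from bidirectional curve fitting versus DMSO.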

Experiment [10] can be described thus: ATG_PBREM_CIS: Attagene CIS-FACTORIAL HepG2 Assay for human Phenobarbital-responsive Enhancer Module (PBREM) (AID 2282955). Particulars: HepG2 PBREM cis-reporter, Attagene multiplexed transcription; actives raise or lower the signal. The essentials: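 Transfected liver-derived HepG2 cells exposed 24 h; PBREM reporter transcript quantified via RT-PCR and capillary electrophoresis, with activity in either direction referenced to DMSO.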

The target in experiment [11] is Paired box protein Pax-6 (Homo sapiens) (UniProt P26367). Description: ATG_Pax6_CIS: Attagene CIS-FACTORIAL HepG2 Assay for human Paired Box 6 (PAX6) (AID 2282956). Particulars: HepG2 CIS-FACTORIAL PAX6 reporter transcription, RNA readout; actives raise or lower the signal. The essentials:
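Fluorescent RT-PCR products separated by capillary electrophoresis report PAX6-linked promoter mRNA in HepG2 cells 24 h post-dose. Curves fitted bidirectionally, DMSO as negative control.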

A short description of experiment [12]: ATG_PXRE_CIS: Attagene CIS-FACTORIAL HepG2 Assay for human Pregnane X Receptor Element (PXRE) (AID 2282957). Particulars: HepG2 Attagene CIS-FACTORIAL PXRE reporter, mRNA; actives raise or lower the signal. The essentials:
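Reporter transcripts under endogenous PXR-responsive cis-regulation quantified from total RNA of transfected HepG2 cells 24 h post-dosing, via RT-PCR with fluorescent primer extension and capillary electrophoresis. Gain or loss of signal fitted against DMSO baseline.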

Experiment [13] is described as follows: ATG_PPRE_CIS: Attagene CIS-FACTORIAL HepG2 Assay for human Peroxisome Proliferator-activated Response Element (PPRE) (AID 2282958). Particulars: HepG2 PPRE cis-element reporter, Attagene transcription factor profiling; actives raise or lower the signal. The essentials:
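Measured endpoint: PPRE-controlled reporter mRNA, detected by RT-PCR and capillary electrophoresis fluorescence, from transiently transfected HepG2 cells 24 h after dosing. Curves fitted in both directions using DMSO baseline.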

Experiment [14] in a line: ATG_RORE_CIS: Attagene CIS-FACTORIAL HepG2 Assay for human RAR-related Orphan Receptor Element (RORE) (AID 2282959). Particulars: HepG2 Attagene cis-factorial RORE reporter, mRNA; actives raise or lower the signal. The procedure, abridged:
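Transiently transfected HepG2 reporter cells were treated 24 h. Reporter transcripts were detected by RT-PCR and capillary electrophoresis, with bidirectional fitting against DMSO.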

Experiment [15] can be described thus: ATG_Sox_CIS: Attagene CIS-FACTORIAL HepG2 Assay for human SRY-box transcription factor (SOX) (AID 2282960). Particulars: HepG2 Attagene cis-factorial SOX reporter, mRNA; actives raise or lower the signal. The essentials:
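Gain- or loss-of-signal endpoint, fitted bidirectionally with DMSO as negative control. Based on reporter mRNA from transfected HepG2 cells harvested 24 h post-treatment and quantified via RT-PCR and capillary electrophoresis.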

In experiment [16] the target is Transcription factor Sp1 (Homo sapiens) (UniProt P08047). The experiment is described as follows: ATG_Sp1_CIS: Attagene CIS-FACTORIAL HepG2 Assay for human Specificity Protein 1 (Sp1) (AID 2282961). Particulars: HepG2 Sp1 cis-reporter transcription, actives raise or lower the signal. The procedure, abridged: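 Endpoint reflects endogenous Sp1 transcriptional activity, not an exogenous fusion protein: HepG2 cells with transfected cis-regulated reporters, 24 h dosing, RT-PCR/capillary electrophoresis mRNA read-out, DMSO-normalised bidirectional fit.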
Transcription factor Sp1 (Homo sapiens), sequence (P08047 whole entry, looked up, the tested form may be a part): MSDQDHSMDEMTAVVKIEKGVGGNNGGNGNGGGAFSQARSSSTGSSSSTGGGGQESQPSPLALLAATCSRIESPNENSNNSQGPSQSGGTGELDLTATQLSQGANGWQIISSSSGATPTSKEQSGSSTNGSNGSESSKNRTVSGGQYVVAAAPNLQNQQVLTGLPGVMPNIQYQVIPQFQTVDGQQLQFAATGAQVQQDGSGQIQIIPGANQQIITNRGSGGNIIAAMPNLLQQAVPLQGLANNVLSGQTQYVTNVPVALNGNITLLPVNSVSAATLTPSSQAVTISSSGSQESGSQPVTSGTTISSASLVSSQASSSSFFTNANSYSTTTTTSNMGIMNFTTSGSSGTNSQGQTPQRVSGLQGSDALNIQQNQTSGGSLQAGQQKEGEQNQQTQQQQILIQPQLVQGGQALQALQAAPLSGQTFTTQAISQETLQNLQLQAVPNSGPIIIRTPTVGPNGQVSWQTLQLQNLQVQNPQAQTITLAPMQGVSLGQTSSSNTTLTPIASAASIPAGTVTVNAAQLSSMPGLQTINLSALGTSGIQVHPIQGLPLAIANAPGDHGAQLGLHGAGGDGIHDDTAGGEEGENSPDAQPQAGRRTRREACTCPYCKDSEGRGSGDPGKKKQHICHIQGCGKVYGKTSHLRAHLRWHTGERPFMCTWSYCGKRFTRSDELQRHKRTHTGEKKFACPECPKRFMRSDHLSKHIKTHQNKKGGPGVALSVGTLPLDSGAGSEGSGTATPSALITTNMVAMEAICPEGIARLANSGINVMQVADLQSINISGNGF

Experiment [17] in a line: ATG_SREBP_CIS: Attagene CIS-FACTORIAL HepG2 Assay for human Sterol Regulatory Element Binding (SREBP) (AID 2282962). Particulars: HepG2 Attagene cis-factorial SREBP reporter, mRNA; actives raise or lower the signal. The essentials:
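Endogenous factor activity is measured in HepG2 through multiplexed reporter units under cis-element control. Following a 24 h incubation, reporter transcripts are reverse-transcribed, PCR-amplified and sized by capillary electrophoresis; activity is fitted in both directions relative to DMSO.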

Experiment [18] can be described thus: ATG_TA_CIS: Attagene CIS-FACTORIAL HepG2 Assay for human TA Basal Promoter (AID 2282964). Particulars: HepG2 Attagene CIS-factorial TA basal promoter reporter; actives raise or lower the signal. The essentials:
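Transfected HepG2, 24 h compound exposure; RNA → RT-PCR → FAM primer extension → HpaI cut → CE fluorescence. Gain/loss-of-signal fitted against DMSO negative control. Background-control readout.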

A short description of experiment [19]: ATG_TCF_b_cat_CIS: Attagene CIS-FACTORIAL HepG2 Assay for human T-Cell-Factor with beta-catenin (TCF/b-cat) (AID 2282965). Particulars: HepG2 TCF/beta-catenin cis-reporter transcription, actives raise or lower the signal. The procedure, abridged: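 Endogenous transcription factor activity is captured through cis-promoter reporter constructs transiently introduced into human HepG2 liver cells. Induced reporter mRNA is measured after 24 h and fitted bidirectionally relative to DMSO.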

For experiment [20], the target named is Signal transducer and activator of transcription 3 (Homo sapiens) (UniProt P40763). The experiment is described as follows: ATG_STAT3_CIS: Attagene CIS-FACTORIAL HepG2 Assay for human Signal Transducer and Activator of Transcription 3 (STAT3) (AID 2282963). Particulars: HepG2, Attagene cis-factorial STAT3 reporter transcription; actives raise or lower the signal. The essentials:
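Cis-factorial format: endogenous transcription factors in HepG2 drive transfected reporter units. After 24 h treatment, reporter RNA was reverse-transcribed, amplified, FAM-labelled and HpaI-digested before CE analysis; activity scored in both directions against DMSO.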

Active and inactive are the calls of the source. The calls were made as follows: active = hit-call score of the fitted dose curve at least 0.9, where 1 is the maximum; inactive = score below 0.9.

The source of these data is PubChem BioAssay (EPA / NIEHS).

Hepatocyte nuclear factor 6 (Homo sapiens), sequence (Q9UBC0 whole entry, looked up): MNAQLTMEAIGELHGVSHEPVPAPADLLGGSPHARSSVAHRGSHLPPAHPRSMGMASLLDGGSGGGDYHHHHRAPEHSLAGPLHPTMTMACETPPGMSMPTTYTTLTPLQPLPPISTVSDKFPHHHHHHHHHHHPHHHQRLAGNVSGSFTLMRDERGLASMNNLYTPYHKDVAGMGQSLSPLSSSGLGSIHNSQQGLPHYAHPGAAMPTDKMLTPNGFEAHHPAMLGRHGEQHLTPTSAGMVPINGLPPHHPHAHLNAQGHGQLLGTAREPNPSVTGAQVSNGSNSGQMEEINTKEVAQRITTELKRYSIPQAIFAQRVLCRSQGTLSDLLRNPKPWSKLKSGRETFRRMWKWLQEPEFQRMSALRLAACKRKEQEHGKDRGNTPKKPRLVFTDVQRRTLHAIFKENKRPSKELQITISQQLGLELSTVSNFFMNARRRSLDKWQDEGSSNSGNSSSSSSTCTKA
Heat shock factor protein 1 (Homo sapiens), sequence (Q00613 whole entry, looked up, the tested form may be a part): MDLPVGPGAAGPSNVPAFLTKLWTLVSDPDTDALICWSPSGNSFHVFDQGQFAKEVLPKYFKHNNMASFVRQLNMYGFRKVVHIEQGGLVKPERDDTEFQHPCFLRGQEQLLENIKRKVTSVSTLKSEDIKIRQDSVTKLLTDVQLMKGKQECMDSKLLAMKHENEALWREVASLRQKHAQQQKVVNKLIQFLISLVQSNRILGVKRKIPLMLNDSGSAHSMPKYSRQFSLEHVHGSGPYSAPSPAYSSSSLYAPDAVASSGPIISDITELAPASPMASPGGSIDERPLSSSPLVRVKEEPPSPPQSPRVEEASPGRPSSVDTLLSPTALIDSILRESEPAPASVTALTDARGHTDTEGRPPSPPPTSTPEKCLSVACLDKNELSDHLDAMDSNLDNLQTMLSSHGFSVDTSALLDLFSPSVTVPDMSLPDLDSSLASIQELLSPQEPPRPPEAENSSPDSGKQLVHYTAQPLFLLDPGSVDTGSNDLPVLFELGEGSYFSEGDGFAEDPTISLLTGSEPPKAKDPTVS
Hypoxia-inducible factor 1-alpha (Homo sapiens), sequence (Q16665 whole entry, looked up): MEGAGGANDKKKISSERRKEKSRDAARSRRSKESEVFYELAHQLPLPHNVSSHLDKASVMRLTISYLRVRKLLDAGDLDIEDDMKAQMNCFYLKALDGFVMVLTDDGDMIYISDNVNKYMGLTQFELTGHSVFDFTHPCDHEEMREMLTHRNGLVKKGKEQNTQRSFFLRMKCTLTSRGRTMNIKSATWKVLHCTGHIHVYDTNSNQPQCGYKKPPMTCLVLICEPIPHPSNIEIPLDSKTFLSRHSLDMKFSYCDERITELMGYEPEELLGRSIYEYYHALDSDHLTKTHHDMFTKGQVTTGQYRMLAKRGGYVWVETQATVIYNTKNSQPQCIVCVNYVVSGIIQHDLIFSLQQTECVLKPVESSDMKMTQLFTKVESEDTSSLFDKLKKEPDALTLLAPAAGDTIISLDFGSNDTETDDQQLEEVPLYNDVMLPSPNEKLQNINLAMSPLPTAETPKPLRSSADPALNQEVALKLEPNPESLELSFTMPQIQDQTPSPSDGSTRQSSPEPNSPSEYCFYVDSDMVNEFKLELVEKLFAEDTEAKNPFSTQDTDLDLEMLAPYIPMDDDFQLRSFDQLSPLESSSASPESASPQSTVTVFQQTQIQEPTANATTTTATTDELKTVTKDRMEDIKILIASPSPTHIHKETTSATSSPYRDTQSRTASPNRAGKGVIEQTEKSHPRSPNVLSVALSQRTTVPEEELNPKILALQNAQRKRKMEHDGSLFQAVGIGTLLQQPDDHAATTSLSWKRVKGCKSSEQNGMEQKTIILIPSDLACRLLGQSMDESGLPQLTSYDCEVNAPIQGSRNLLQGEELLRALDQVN
Paired box protein Pax-6 (Homo sapiens), sequence (P26367 whole entry, looked up): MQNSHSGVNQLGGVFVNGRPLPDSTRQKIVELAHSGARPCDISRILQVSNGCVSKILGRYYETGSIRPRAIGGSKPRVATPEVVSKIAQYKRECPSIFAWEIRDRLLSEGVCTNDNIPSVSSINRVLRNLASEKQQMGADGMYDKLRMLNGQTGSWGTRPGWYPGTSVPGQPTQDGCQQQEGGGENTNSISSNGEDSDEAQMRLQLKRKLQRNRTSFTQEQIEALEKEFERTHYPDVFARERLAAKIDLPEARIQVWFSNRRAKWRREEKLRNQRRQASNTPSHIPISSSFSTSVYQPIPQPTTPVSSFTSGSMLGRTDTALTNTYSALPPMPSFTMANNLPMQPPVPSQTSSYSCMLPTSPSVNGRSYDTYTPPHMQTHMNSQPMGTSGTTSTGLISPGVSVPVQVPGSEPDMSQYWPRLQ
Signal transducer and activator of transcription 3 (Homo sapiens), sequence (P40763 whole entry, looked up): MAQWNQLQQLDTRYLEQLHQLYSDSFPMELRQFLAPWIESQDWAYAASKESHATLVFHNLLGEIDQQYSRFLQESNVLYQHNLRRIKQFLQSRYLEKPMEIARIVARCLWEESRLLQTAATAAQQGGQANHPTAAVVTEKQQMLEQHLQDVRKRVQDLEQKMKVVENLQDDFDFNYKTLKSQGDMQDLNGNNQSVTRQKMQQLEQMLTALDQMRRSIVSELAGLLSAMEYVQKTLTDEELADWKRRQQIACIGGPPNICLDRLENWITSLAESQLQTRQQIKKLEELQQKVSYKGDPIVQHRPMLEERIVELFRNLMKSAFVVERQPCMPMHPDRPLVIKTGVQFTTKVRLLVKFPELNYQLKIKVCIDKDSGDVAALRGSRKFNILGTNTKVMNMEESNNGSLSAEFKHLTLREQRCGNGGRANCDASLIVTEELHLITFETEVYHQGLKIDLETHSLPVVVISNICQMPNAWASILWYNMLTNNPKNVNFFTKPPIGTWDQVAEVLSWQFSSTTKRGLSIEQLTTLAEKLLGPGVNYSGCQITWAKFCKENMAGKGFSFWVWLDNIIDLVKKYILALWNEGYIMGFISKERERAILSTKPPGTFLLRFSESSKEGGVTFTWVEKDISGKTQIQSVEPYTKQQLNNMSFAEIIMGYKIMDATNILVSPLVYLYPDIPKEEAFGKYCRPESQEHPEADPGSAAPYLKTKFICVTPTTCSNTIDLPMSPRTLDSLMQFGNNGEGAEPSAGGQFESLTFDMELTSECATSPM

In the case of `N#CC(Br)Br`, the compound was called inactive in experiment [1], in [2], in [3], in experiment [4], in [5] and in [6]. In addition, the compound was classed as inactive in experiment [7], in [8], in experiment [9], in experiment [10], in experiment [11] and in experiment [12]. Also, the result in [13], in experiment [14], in [15], in experiment [16], in [17] and in [18] was inactive. Also, the compound was called inactive in experiment [19].

By AC50 is commonly meant the concentration at which the activity in the assay is half-maximal. With `CC(C)(O)c1cnn2c(-c3ccc(F)c(-c4c(F)cccc4C#N)c3)cnc2n1`, the compound was called inactive in experiment [1], in [2], in experiment [3], in experiment [4], in experiment [5] and in experiment [7]. Moreover, the compound was called inactive in experiment [11], in experiment [13], in experiment [14], in experiment [15], in experiment [16] and in experiment [17]. The outcome in experiment [20] was inactive. For the same compound, the AC50 is 26.8 µM (active) in [6]; 25.8 µM (active) in experiment [8]; 1.73 µM (active) in experiment [9]; 0.785 µM (active) in [10]; 0.137 µM (active) in experiment [12]; 13.1 µM (active) in [18]. Besides, in [19], the AC50 was 8.97 µM (active).

As for `CCOC(=O)[C@]1(c2ccccc2)Oc2ccccc2[C@@H]1N`, the call in [1], in [5] and in experiment [19] was inactive. Further, the AC50 in experiment [2] is 52.6 µM (active); in [3], 33 µM (active); in [4] it was 52.7 µM (active); in experiment [6] it was 1.78 µM (active); in experiment [7], 43.3 µM (active); in [8], 61.8 µM (active). In addition, the concentration at half-maximal activity (AC50) in experiment [9] was 33 µM (active); in experiment [10], 9.64 µM (active); in experiment [12] it was 9.53 µM (active); in experiment [13] it was 13.8 µM (active); in [14], 33 µM (active); in experiment [15], 50.3 µM (active). Also, the AC50 in experiment [16] is 49.6 µM (active); in [17], 12.3 µM (active); in experiment [18] it was 33 µM (active).
